According to PubChem BioAssay (NCATS):
Records with an inconclusive call do not appear. Unmarked numbers belong to inactive results. Activity calls are given as the source filed them. The call rests on the fitted dose curve; in most records, active means well fitted inhibition curve with a large enough effect; inconclusive means small, poorly fitted or top-dose-only effect; inactive means no such curve, though single readings can be large or run the other way.

Target: M-phase phosphoprotein 8 (Homo sapiens) (UniProt Q99549)
Experiment: qHTS Validation Assay for Inhibitors for MPP8 Chromodomain Interactions with Methylated Histone Tails (AID 488949); further: nearly all actives have a fitted effect of over 55% in size;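 on activity change, negative = inhibition: AlphaScreen signal from MPP8 chromodomain bound to biotinylated H3K9me3 peptide; top concentration of the series differs between compounds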
Conditions: AlphaScreen MPP8 binding to H3K9me3 peptide; series mostly up to 57.1 µM; activity change, negative = inhibition: at the top concentration
Summary of the method: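 AlphaScreen read-out: streptavidin donor and nickel chelate acceptor beads (final 10 ug/mL), 30 min in the dark at RT. Complex of 50 nM MPP8 and 50 nM b-H3(1-18)K9me3 peptide had been exposed to compounds for 30 min beforehand.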
On the % scale 0 is the no-effect control and ±100 the full control effect; potency means the concentration at half of the fitted maximal effect.

M-phase phosphoprotein 8 (Homo sapiens), sequence (Q99549 whole entry, looked up): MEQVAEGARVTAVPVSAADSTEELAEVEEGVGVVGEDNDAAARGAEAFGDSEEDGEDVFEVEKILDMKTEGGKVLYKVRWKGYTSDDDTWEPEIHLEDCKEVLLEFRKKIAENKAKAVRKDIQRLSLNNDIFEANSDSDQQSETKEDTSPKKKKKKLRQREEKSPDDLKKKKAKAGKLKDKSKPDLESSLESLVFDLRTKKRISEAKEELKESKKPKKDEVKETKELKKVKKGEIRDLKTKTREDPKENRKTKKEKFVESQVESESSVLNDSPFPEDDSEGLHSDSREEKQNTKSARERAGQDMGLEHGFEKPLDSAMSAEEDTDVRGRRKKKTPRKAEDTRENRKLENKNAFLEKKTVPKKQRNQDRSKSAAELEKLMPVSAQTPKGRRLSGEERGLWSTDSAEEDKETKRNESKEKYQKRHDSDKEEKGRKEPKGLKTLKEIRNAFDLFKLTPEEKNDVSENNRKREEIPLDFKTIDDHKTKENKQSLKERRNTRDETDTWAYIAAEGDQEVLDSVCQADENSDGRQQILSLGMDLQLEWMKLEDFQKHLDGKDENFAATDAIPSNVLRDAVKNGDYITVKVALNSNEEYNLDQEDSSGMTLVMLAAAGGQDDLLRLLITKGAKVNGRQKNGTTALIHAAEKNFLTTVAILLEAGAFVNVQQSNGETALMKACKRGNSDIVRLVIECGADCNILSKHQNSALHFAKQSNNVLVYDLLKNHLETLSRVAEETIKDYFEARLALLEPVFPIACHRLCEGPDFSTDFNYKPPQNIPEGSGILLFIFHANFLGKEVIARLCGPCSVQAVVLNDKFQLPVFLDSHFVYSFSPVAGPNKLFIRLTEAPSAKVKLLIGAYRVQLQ

Structure (SMILES) | Potency | activity change, negative = inhibition [%]
O=C1NC(=O)c2cc(Nc3ccccc3)c(Nc3ccccc3)cc21 | 31.6 µM (active) | –
CC[n+]1c(/C=C/C=C2/N(C)c3ccccc3C2(C)C)sc2ccccc21 | 15 µM (active) | –
CSc1nc(N)c2ncn([C@@H]3O[C@H](COP(=O)(O)OP(=O)(O)O)C(O)[C@H]3O)c2n1 (some centres not stated) | – | -7.71
COc1ccc(CCn2nnnc2C2(c3ccc(C)cc3)CC2)cc1 | – | 18.7

Target: Chromobox protein homolog 1 (Homo sapiens) (UniProt P83916)
Experiment: qHTS Validation Assay for Inhibitors of HP1-beta Chromodomain Interactions with Methylated Histone Tails (AID 488953); further: nearly all actives have a fitted effect of over 50% in size;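 on activity change, negative = inhibition: loss of AlphaScreen luminescence from HP1-beta binding biotinylated H3K9me3 peptide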
Conditions: HP1-beta chromodomain / methylated histone peptide binding assay; series mostly up to 114 µM; activity change, negative = inhibition: at the top concentration
Summary of the method: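 HP1-beta (50 nM) preformed 30 min with biotinylated H3(1-18)K9me3 peptide (50 nM) in PBS pH 7.4, 0.01% Tween-20. Compounds added for 30 min at room temperature. Complex disruption read by AlphaScreen with streptavidin donor/nickel chelate acceptor beads (10 ug/mL each).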

Chromobox protein homolog 1 (Homo sapiens), sequence (P83916 whole entry, looked up): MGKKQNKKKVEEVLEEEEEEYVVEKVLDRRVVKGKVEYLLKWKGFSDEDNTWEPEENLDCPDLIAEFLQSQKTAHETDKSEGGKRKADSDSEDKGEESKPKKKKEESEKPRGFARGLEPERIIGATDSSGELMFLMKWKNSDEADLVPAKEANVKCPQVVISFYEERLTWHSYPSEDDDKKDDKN

Structure (SMILES) | activity change, negative = inhibition [%] | Potency
Cn1cc(C(F)(F)F)nc1-c1ccc(OCC(O)CNCCOc2ccc(O)c(C(N)=O)c2)cc1 (configuration not stated) | 3.13 | –
CC1CNCCN1S(=O)(=O)c1cccc2cnccc12 (configuration not stated) | -6.21 | –
C[C@](Cc1ccc(O)c(O)c1)(NN)C(=O)O | 16.8 | –
CC(O)C(O)[C@H]1CNc2nc(N)[nH]c(=O)c2N1 (some centres not stated) | 0.532 | –
Nc1nc2c(nc(Br)n2C2OC3COP(=O)(O)O[C@@H]3C2O)c(=O)[nH]1 (some centres not stated) | 1.79 | –
Nc1nc2c(cnn2CCc2ccccc2)c2nc(-c3ccco3)nn12 | 12.5 | –
CCCCCCCCCC(=O)NC(CN1CCOCC1)[C@H](O)c1ccccc1 (some centres not stated) | 3.71 | –
CCCCCCCCCCCCCCCCCCOC[C@H](COP(=O)([O-])OCC[N+](C)(C)C)OC | -3.46 | –
C[C@H](NC(=O)/C(C#N)=C/c1ccc(O)c(O)c1)c1ccccc1 | – | 31.6 µM (active)
CCCCCCCCCCC(C)(C)C(=O)Nc1c(OC)cc(OC)cc1OC | 37.8 | –
CC[C@H](NC(=O)c1c(C)c(-c2ccccc2)nc2ccccc12)c1ccccc1 | -7.54 | –
C=C1C[C@@]23CC[C@H]4[C@@](C)(CCC[C@@]4(C)C(=O)OC4OC(CO)C(O)C(O)C4O)[C@@H]2CC[C@]1(OC1OC(CO)C(O)C(O)C1OC1OC(CO)C(O)C(O)C1O)C3 (some centres not stated) | – | 0.006 µM (active)
CCCCCCC(=O)OC1CC(C)(C)NC(C)(C)C1 | -6.55 | –
NCCNS(=O)(=O)c1cccc2c(Cl)cccc12 | 1.6 | –
COc1cc(/C=C(\C#N)C(=O)Nc2nnc(C(F)(F)F)s2)ccc1OCc1ccc(C(F)(F)F)cc1C(F)(F)F | – | 89.1 µM (active)
CN(CC[C@@H](Oc1ccc(C(F)(F)F)cc1)c1ccccc1)CC(=O)O | -5.44 | –
OC[C@H]1O[C@H](n2cnc3c(N[C@H]4CCC[C@@H]4O)ncnc32)[C@H](O)[C@@H]1O | -1.43 | –
CCc1ccc2c(-c3cccc(Cl)c3)nc(=O)n(CC)c2n1 | -10.4 | –
O=C1Nc2ccc(I)cc2/C1=C/c1cc(Br)c(O)c(Br)c1 | – | 11.2 µM (active)
NC(=Nc1ccccc1)NC(=O)c1nc(Cl)c(N)nc1N | -2.92 | –
CC[n+]1c(/C=C/C=C2/N(C)c3ccccc3C2(C)C)sc2ccccc21 | – | 25.1 µM (active)
CSc1nc(N)c2ncn([C@@H]3O[C@H](COP(=O)(O)OP(=O)(O)O)C(O)[C@H]3O)c2n1 (some centres not stated) | -1.66 | –
COc1ccc(CCn2nnnc2C2(c3ccc(C)cc3)CC2)cc1 | 10.1 | –
